Assay results from article PMC4336329 (PLoS ONE, 2015).
About 14,000 (4.5%) of roughly 310,000 compounds showed an effect of 50% or more. Effects have a minus sign here. Many of the other results were omitted from the sample, so strong results are more common in it than they were.

Molecular target: human ether-à-go-go-related gene (hERG) potassium channel (human, UniProt Q12809)
Assay: primary screen, population patch clamp on CHO cells stably expressing hERG; higher = less effect of the substance
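Also: peak tail current of the secondary pulse compared with the same well before compound.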

Chain of human ether-à-go-go-related gene (hERG) potassium channel (Q12809 whole entry, looked up): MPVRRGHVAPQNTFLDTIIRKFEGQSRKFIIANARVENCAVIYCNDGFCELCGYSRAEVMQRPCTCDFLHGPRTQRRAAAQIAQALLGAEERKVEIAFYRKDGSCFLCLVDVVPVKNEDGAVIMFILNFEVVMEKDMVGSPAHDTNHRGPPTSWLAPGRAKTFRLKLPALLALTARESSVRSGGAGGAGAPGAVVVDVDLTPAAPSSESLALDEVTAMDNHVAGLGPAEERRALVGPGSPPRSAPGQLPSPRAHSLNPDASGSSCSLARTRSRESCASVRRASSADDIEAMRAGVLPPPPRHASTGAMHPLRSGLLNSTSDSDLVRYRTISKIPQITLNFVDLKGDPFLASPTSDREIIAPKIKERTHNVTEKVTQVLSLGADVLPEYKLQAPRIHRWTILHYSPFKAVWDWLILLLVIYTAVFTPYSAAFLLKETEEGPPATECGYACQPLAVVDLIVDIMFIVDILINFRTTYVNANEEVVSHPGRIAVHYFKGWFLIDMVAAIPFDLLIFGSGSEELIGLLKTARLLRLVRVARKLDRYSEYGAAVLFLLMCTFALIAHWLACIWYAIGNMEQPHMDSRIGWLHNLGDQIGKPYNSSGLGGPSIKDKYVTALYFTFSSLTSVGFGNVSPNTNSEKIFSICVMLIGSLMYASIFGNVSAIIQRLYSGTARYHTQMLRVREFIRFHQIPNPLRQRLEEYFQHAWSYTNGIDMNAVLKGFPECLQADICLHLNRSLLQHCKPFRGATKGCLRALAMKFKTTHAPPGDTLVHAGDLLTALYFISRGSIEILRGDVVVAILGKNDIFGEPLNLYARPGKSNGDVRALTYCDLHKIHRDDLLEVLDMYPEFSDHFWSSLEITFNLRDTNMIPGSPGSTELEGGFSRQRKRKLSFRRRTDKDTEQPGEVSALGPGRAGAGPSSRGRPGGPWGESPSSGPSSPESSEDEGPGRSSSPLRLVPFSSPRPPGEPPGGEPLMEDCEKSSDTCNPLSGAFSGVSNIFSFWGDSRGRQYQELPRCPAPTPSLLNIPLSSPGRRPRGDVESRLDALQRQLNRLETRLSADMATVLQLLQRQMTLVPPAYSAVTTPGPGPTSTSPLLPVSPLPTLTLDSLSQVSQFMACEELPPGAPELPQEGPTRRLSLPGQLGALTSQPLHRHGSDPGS

Compared with O=c1c2ccccc2ncn1-c1ccc([N+](=O)[O-])c(C(F)(F)F)c1, O=C(COC(=O)CCc1nc2ccccc2c(=O)[nH]1)Nc1ccc(OC(F)(F)F)cc1 is lower in “hERG current change (%, negative = inhibition) at 10uM” value: -3.74% for the first, -5.93% for the second.

First: CC#C[C@@H](CC)c1ccc2ccn(C)c2c1
Second: Cc1cc(C)c(C#N)c(SCc2ccccc2)n1
The “hERG current change (%, negative = inhibition) at 10uM” value of the first is lower: -4.51% for the first, 11.2% for the second.

Going from O=C(NC1CCCCCCC1)c1ccc(F)cc1 to CC(C)CCNC(=O)c1ccc(NC(=O)C2=CSCCO2)cc1, the “hERG current change (%, negative = inhibition) at 10uM” value falls from 4.61% to 4.36%.

Compared with COC(=O)C(Cc1ccccc1)NC(=O)c1cc(=O)[nH]c2ccccc12 (centres unmarked), Cc1cccc(C(=O)N[C@H](C(=O)Nc2nc3ccccc3[nH]2)C(C)C)c1 is lower in “hERG current change (%, negative = inhibition) at 10uM” value: 17.6% for the first, 3.32% for the second.

First: COc1ccccc1C1=NOC(C)(c2sc(-c3ccccc3)nc2C)C1 (centres unmarked)
Second: Clc1ccccc1Nc1nnc(-c2ccncc2)s1
The “hERG current change (%, negative = inhibition) at 10uM” value of the first is higher: 21.7% for the first, -6.07% for the second.

First: Cc1ccc(Nc2nnc(-c3ccncc3)s2)c(Br)c1
Second: CNc1nnc(-c2ccncc2)s1
The “hERG current change (%, negative = inhibition) at 10uM” value of the first is lower: -59.3% for the first, -0.587% for the second.

First: Cc1cc(=O)oc2cc(OCC(=O)N3CCN(C(=O)c4ccco4)CC3)ccc12.Cl
Second: CCOc1ccc2oc(=O)cc(CN3CCN(C(=O)c4ccco4)CC3)c2c1
The “hERG current change (%, negative = inhibition) at 10uM” value of the first is higher: -32.6% for the first, -69.4% for the second.

Compared with CCOc1ccc2oc(=O)cc(CN3CCN(Cc4ccccc4)CC3)c2c1, CCN1CCN(Cc2cc(=O)oc3ccc(Cl)cc23)CC1 is higher in “hERG current change (%, negative = inhibition) at 10uM” value: -56.7% for the first, -15% for the second.

Going from CCOc1ccc2oc(=O)cc(CN3CCOCC3)c2c1 to CCOc1ccc(NC(=O)CSc2nc(=O)n(CCCN3CCOCC3)c3c2CCC3)cc1, the “hERG current change (%, negative = inhibition) at 10uM” value falls from -1.8% to -24.1%.

First: CCOc1ccc(CN2CCN(C(=O)c3ccco3)CC2)cc1.O=C(O)C(=O)O
Second: CCOc1ccc(CN2CCN(Cc3[nH]c4ccccc4c3C)CC2CCO)cc1 (centres unmarked)
The “hERG current change (%, negative = inhibition) at 10uM” value of the first is higher: -26.8% for the first, -75.8% for the second.

Compared with Cc1cc(OC2CCCCC2)nc(NCc2ccccc2)n1, O=C1C=C(NCc2ccccc2)C2(CCCCC2)O1 is lower in “hERG current change (%, negative = inhibition) at 10uM” value: 1.82% for the first, 0.0967% for the second.

Compared with COc1ccccc1CNC(=O)COC(=O)Cc1cccc(F)c1, COc1cc(C(=O)OCC(=O)c2c[nH]c3ccccc23)ccc1OCC(=O)N1CCOCC1 is higher in “hERG current change (%, negative = inhibition) at 10uM” value: 1.78% for the first, 5.92% for the second.

First: CC1Cc2ccccc2N1C(=O)CSc1nnc(N)s1 (centres unmarked)
Second: Cc1nnc(SCC(=O)N2c3ccccc3CC2C)s1 (centres unmarked)
The “hERG current change (%, negative = inhibition) at 10uM” value of the first is higher: 13% for the first, -54.2% for the second.

Compared with CCC(=O)Nc1nnc(SCC(=O)N2c3ccccc3CC2C)s1 (centres unmarked), Cc1csc(NC(=O)CSc2nncn2C)n1 is higher in “hERG current change (%, negative = inhibition) at 10uM” value: 5.26% for the first, 19% for the second.

First: CC(C)CN1CCN(Cc2cc3ccccc3[nH]2)CC1CCO (centres unmarked)
Second: COc1cccc(CN2CCN(Cc3cc4ccccc4[nH]3)CC2CCO)c1 (centres unmarked)
The “hERG current change (%, negative = inhibition) at 10uM” value of the first is higher: -8.69% for the first, -59.7% for the second.

Compared with COc1ccc2[nH]c(CN3CCN(CC=C(C)C)C(CCO)C3)c(C)c2c1 (centres unmarked), COc1ccc2[nH]c(CN3CCN(CC(C)C)C(CCO)C3)c(C)c2c1 (centres unmarked) is higher in “hERG current change (%, negative = inhibition) at 10uM” value: -17.1% for the first, 5.18% for the second.

Going from CCOc1ccc(CN2CCN(Cc3[nH]c4ccc(OC)cc4c3C)CC2CCO)cc1 (centres unmarked) to COc1cccc(CN2CCN(Cc3[nH]c4ccccc4c3C)CC2CCO)c1 (centres unmarked), the “hERG current change (%, negative = inhibition) at 10uM” value rises from -77.9% to -60.5%.

First: COc1cccc(CN2CCN(Cc3ccc(C)o3)CC2CCO)c1 (centres unmarked)
Second: COc1cc(CN2CCN(Cc3c[nH]c4ccccc34)CC2CCO)cc(OC)c1 (centres unmarked)
The “hERG current change (%, negative = inhibition) at 10uM” value of the first is higher: -21.2% for the first, -32.3% for the second.

Compared with Cc1c(CN2CCN(CC(C)(C)C)C(CCO)C2)[nH]c2ccccc12 (centres unmarked), CCOc1ccccc1CN1CCN(Cc2[nH]c3ccccc3c2C)CC1CCO (centres unmarked) is lower in “hERG current change (%, negative = inhibition) at 10uM” value: 12.2% for the first, -62.3% for the second.

First: COc1ccc2[nH]c(CN3CCN(CCC(C)C)C(CCO)C3)c(C)c2c1 (centres unmarked)
Second: Cc1c(CN2CCN(CC(C)C)C(CCO)C2)[nH]c2ccc(Cl)cc12 (centres unmarked)
The “hERG current change (%, negative = inhibition) at 10uM” value of the first is higher: 23.5% for the first, -34.4% for the second.

First: CCOc1ccccc1CN1CCN(Cc2c[nH]c3ccccc23)CC1CCO (centres unmarked)
Second: Cc1cc(O)c(CN2CCN(c3ccccc3)CC2)cc1C
The “hERG current change (%, negative = inhibition) at 10uM” value of the first is lower: -6.71% for the first, 3.98% for the second.

Going from NC(=O)COc1ccc(Cc2ncc(C(F)(F)F)cc2Cl)cc1 to O=C(Nc1ccccc1Cl)Oc1ccc(Cl)cc1Cl, the “hERG current change (%, negative = inhibition) at 10uM” value rises from -2.34% to 12.8%.

First: Cc1ccc(C)c(NS(=O)(=O)c2cc(C(=O)N3CCc4ccccc4C3)ccc2Cl)c1
Second: Cc1ccc(S(=O)(=O)N(CC(=O)N2CCC(C)CC2)c2ccccc2)cc1
The “hERG current change (%, negative = inhibition) at 10uM” value of the first is higher: 8.24% for the first, -26.4% for the second.

Compared with CCOc1ccc(C(=O)NCC(=O)OCc2c(C)noc2C)cc1OCC, COc1ccc([N+](=O)[O-])cc1NC(=O)C(C)Sc1nc(C)c(C)c(C)n1 (centres unmarked) is lower in “hERG current change (%, negative = inhibition) at 10uM” value: 23.2% for the first, -44.4% for the second.

Compared with Cc1ccc(NC2=Nc3ccccc3CC2)cc1, Cc1ccc(N(CC(=O)N2CCOCC2)S(=O)(=O)c2ccccc2)cc1 is higher in “hERG current change (%, negative = inhibition) at 10uM” value: -18.2% for the first, -2.35% for the second.

Going from CS(=O)(=O)c1ccc2nc(NC(=O)c3ccc(N4C(=O)CCC4=O)cc3)sc2c1 to Cc1ccc(NC(=O)c2ccc(OC(F)F)cc2)cc1S(=O)(=O)N(C)C, the “hERG current change (%, negative = inhibition) at 10uM” value falls from 6.3% to -10.4%.

First: CSc1nc2c(c(=O)[nH]1)C(c1ccccc1Cl)CC(=O)N2 (centres unmarked)
Second: Cc1nc(-c2cccc(S(=O)(=O)N3CCOCC3)c2)cs1
The “hERG current change (%, negative = inhibition) at 10uM” value of the first is higher: 12.8% for the first, -2.11% for the second.

First: CCc1nnc(NS(=O)(=O)c2ccc(Nc3ccc([N+](=O)[O-])c4nonc34)cc2)s1
Second: CCN(c1ccc(NS(=O)(=O)c2cc(Cl)ccc2Cl)cc1)C(C)C
The “hERG current change (%, negative = inhibition) at 10uM” value of the first is higher: 46.6% for the first, -0.282% for the second.

First: CCCCc1ccc(NC(=O)CSc2nc(=O)n(CCCN3CCOCC3)c3c2CCC3)cc1
Second: CCCCc1ccc(NC(=O)CSc2nc(=O)n(CCN3CCOCC3)c3c2CCC3)cc1
The “hERG current change (%, negative = inhibition) at 10uM” value of the first is higher: -64.5% for the first, -66.5% for the second.

Compared with CCOC(=O)c1ccc(NC(=O)CSc2nc(=O)n(CCN3CCOCC3)c3c2CCC3)cc1, CCc1ccc(NC(=O)CSc2nc(=O)n(CCCN3CCOCC3)c3c2CCC3)cc1 is lower in “hERG current change (%, negative = inhibition) at 10uM” value: -32% for the first, -40% for the second.

Going from CCc1ccc(NC(=O)CSc2nc(=O)n(CCCN3CCOCC3)c3c2CCCC3)cc1 to Cn1nnc2cc(C(=O)N3CCN(c4ccccc4)CC3)ccc21, the “hERG current change (%, negative = inhibition) at 10uM” value rises from -54.7% to -3.95%.

First: O=C(COC(=O)c1cc[n+]([O-])cc1)Nc1ccc(Cl)cc1[N+](=O)[O-]
Second: COc1ccc(Cl)cc1N(CC(=O)NCC(C)C)S(=O)(=O)c1ccc(C)c([N+](=O)[O-])c1
The “hERG current change (%, negative = inhibition) at 10uM” value of the first is higher: 15.6% for the first, 8.34% for the second.

Going from COc1ccc(C(CC(=O)c2ccccc2)S(=O)(=O)c2ccc(C)cc2)cc1 (centres unmarked) to Cc1ccc(S(=O)(=O)N(CC(=O)N2CCC(C)CC2)c2cccc(C)c2)cc1, the “hERG current change (%, negative = inhibition) at 10uM” value falls from 12.8% to -55.1%.

Going from COC(=O)C(NNc1ccccc1C)(NC(=O)c1ccc(F)cc1)C(F)(F)F (centres unmarked) to CCN(CC)C(=O)C(C(=O)c1cccc([N+](=O)[O-])c1)n1cc(Cl)ccc1=O (centres unmarked), the “hERG current change (%, negative = inhibition) at 10uM” value rises from -1.2% to 24.8%.

Going from CC(C)c1onc(C(=O)N2CCN(C(c3ccccc3)c3ccccc3)CC2)c1[N+](=O)[O-] to O=C(CN(c1ccccc1)S(=O)(=O)c1ccccc1)N1CCOCC1, the “hERG current change (%, negative = inhibition) at 10uM” value falls from 13.6% to 4.9%.

Compared with O=C(O)C(F)(F)F.O=C1C(Cc2ccccc2)Nc2ncnc(N3CCN(c4ccccc4)CC3)c2N1Cc1ccc(Cl)cc1 (centres unmarked), COc1ccc(-n2nc(C(=O)NCC(=O)N3CCN(c4cccc(Cl)c4)CC3)c3ccccc3c2=O)c(OC)c1 is lower in “hERG current change (%, negative = inhibition) at 10uM” value: 0.92% for the first, -2.74% for the second.

Going from Cc1cc(C)cc(N(CC(=O)N2CCC(C)CC2)S(C)(=O)=O)c1 to Cc1cc(C)cc(N(CC(=O)N2CCC(C)CC2)S(=O)(=O)c2ccccc2)c1, the “hERG current change (%, negative = inhibition) at 10uM” value falls from -38.6% to -70.3%.

Going from CCOC(=O)N1CCN(C(=O)CN(c2cccc(C)c2)S(=O)(=O)c2ccc(C)cc2)CC1 to Cc1cc(C)cc(N(CC(=O)N2CCOCC2)S(=O)(=O)c2ccccc2)c1, the “hERG current change (%, negative = inhibition) at 10uM” value falls from -39.7% to -56.1%.

Compared with CC1CCN(C(=O)CN(c2ccc3c(c2)OCCO3)S(=O)(=O)c2ccccc2)CC1, CC1CCN(C(=O)C2CCN(c3nnc(-n4cccc4)s3)CC2)CC1 is higher in “hERG current change (%, negative = inhibition) at 10uM” value: -26.6% for the first, -12.1% for the second.

Going from Cc1cccnc1NC(=O)Nc1cccs1 to Cc1ccc(NC(=O)CCl)c(C)c1, the “hERG current change (%, negative = inhibition) at 10uM” value rises from 12.4% to 21.6%.

Compared with COc1ccc(-c2[nH]ncc2CNC(C)Cc2ccsc2)c(F)c1 (centres unmarked), CC(Cc1ccsc1)NCc1cn[nH]c1-c1ccc(F)cc1F (centres unmarked) is lower in “hERG current change (%, negative = inhibition) at 10uM” value: -36.1% for the first, -66.3% for the second.

Going from COc1ccc(-c2[nH]ncc2CNC(C)CCn2cccn2)c(F)c1 (centres unmarked) to Cc1cccc(N2CCN(C(=O)C3CCN(c4nnc(-n5cccc5)s4)CC3)CC2C)c1 (centres unmarked), the “hERG current change (%, negative = inhibition) at 10uM” value falls from -15.4% to -55.8%.

Going from CC(=O)/C(N=Nc1nc2c([nH]1)c(=O)n(C)c(=O)n2C)=C(\C)O to CCOC(=O)C1CCN(C(=O)C2CCN(c3nn4c(=O)cc(C)nc4s3)CC2)CC1, the “hERG current change (%, negative = inhibition) at 10uM” value falls from 13.2% to 3.2%.

Compared with Cc1ccc(Cl)cc1N1CCN(C(=O)C2CCN(c3nnc(-n4cccc4)s3)CC2)CC1, O=C(C1CCN(c2nnc(-n3cccc3)s2)CC1)N1CCN(c2cccc(C(F)(F)F)c2)CC1 is lower in “hERG current change (%, negative = inhibition) at 10uM” value: -16.4% for the first, -22.8% for the second.

Compared with CCOC(=O)C1CCN(C(=O)C2CCN(c3nnc(-n4cccc4)s3)CC2)CC1, CCOC(=O)C1CCCN(C(=O)C2CCN(c3nnc(-n4cccc4)s3)CC2)C1 (centres unmarked) is higher in “hERG current change (%, negative = inhibition) at 10uM” value: -62.5% for the first, -48.6% for the second.

Compared with CCN1CCN(C(=O)C2CCN(c3nnc(-n4c(C)ccc4C)s3)CC2)CC1, CCOC(=O)N1CCN(C(=O)C2CCN(c3nnc(-n4cccc4)s3)CC2)CC1 is lower in “hERG current change (%, negative = inhibition) at 10uM” value: -13% for the first, -57.1% for the second.
